# Activity calls are given as the source filed them.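 Rule for the calls, unless noted: active = visual image review flags a hit and inhibition of aggregation exceeds 20%; inconclusive = visual hit but inhibition at or below 20%; inactive = no hit on visual image review.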 Where a SMILES comes first, the peptide text is derived from it. The star is where a group is joined. Boc = CC(C)(C)OC(=O)*
# Columns and labels:
# [1] = inhibitors of TNFa-induced NFkB p65 translocation, primary screen, imaging, HUVEC, MLSMR starter and 10KST1 sets (AID 438;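 active = inhibition above 20% together with a positive visual image hit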;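 note: compound added about 3h40 before a 20 min TNFalpha stimulation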;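 for inhibition: signal is the nuclear over cytoplasmic p65 intensity ratio per well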); conditions: HUVEC TNFa-induced p65 nuclear translocation; cell count: measured here: nuclei count (cytotoxicity indicator), at 2.08 µM; inhibition: at 2 µM, stronger effect = higher value, 0% TNFa-plus-vehicle, 100% no-TNFa wells
# [2] = inhibitors of mutant huntingtin aggregation, primary screen, imaging, exon1htt(103Q)mCFP cells, high-content imaging (AID 483); conditions: exon1htt(103Q)mCFP cell line, aggregate imaging, at 2 µM; inhibition of aggregation: stronger effect = higher value; nuclei count: measured here: cell count, toxicity;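 note: compound exposure lasted 3 days before fixation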;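 for nuclei count: percent of the per-plate median nuclei count of sample wells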
# [3] = inhibitors of E-selectin induction by TNFa, primary screen, imaging, HUVEC, immunofluorescence, MLSMR starter and 10KST1 sets (AID 487;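 active = visually confirmed hit in the image check and inhibition above 20%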;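 for inhibition: signal is fraction of cell area covered by stained E-selectin grains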;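 for nuclei count: 100% = median nuclei count of all wells on the same plate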); conditions: HUVEC TNFalpha-induced E-selectin immunofluorescence imaging, at 2 µM; inhibition: stronger effect = higher value; nuclei count: measured here: cell number, toxicity
# [4] = molecular target: Voltage-gated potassium channel subunit beta-2 (Rattus norvegicus) (UniProt P62483); assay: KvBeta enzyme negative modulators, primary screen, biochemical, NADPH fluorescence (AID 622;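 active = fluorescence slope higher than the sample average by over 3 SD, cut at about -0.22 in these data, passing the limit was not always enough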;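 note: slope of raw intensity against log time taken from 70 to 1610 s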); conditions: recombinant KvBeta, 4-cyanobenzaldehyde reduction, at 10 µM, stronger effect = higher value
# Sequence of Voltage-gated potassium channel subunit beta-2 (Rattus norvegicus) (P62483 whole entry, looked up): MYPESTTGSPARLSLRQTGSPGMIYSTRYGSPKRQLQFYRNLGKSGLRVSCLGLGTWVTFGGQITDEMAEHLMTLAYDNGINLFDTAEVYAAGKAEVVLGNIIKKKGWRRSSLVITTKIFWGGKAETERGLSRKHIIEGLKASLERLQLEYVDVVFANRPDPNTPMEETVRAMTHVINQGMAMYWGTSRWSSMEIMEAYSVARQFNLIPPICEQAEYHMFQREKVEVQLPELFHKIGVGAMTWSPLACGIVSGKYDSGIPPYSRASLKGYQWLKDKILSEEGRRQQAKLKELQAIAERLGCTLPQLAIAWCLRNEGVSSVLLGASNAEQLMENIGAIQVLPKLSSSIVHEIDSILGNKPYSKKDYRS
# [5] = molecular target: Voltage-gated potassium channel subunit beta-2 (Rattus norvegicus) (UniProt P62483); assay: KvBeta positive modulators, primary screen, biochemical, NADPH fluorescence (AID 623;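 active = NADPH fluorescence slope more negative than the mean of all samples by about 3 SD, 99.7% confidence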;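 note: fluorescence intensity change per second fitted from 20 to 320 s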); conditions: Recombinant KvBeta, NADPH fluorescence decrease slope, 10 min; at 10 µM; stronger effect = lower value
# [6] = molecular target: Alpha-2C adrenergic receptor (Homo sapiens) (UniProt P18825); assay: modulators of alpha2C/GIRK thallium flux, primary screen, cell-based, HEK293 alpha2C/GIRK1/2 (AID 624;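 active = fluorescence slope after compound addition differing from the mean of all screened samples at 99.7% confidence, in either direction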;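 note: slope of fluorescence ratio to pre-addition baseline per second over 15 to 24 s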); conditions: thallium flux BTC fluorescence, at 10 µM, actives lie on both sides
# Sequence of Alpha-2C adrenergic receptor (Homo sapiens) (P18825 whole entry, looked up): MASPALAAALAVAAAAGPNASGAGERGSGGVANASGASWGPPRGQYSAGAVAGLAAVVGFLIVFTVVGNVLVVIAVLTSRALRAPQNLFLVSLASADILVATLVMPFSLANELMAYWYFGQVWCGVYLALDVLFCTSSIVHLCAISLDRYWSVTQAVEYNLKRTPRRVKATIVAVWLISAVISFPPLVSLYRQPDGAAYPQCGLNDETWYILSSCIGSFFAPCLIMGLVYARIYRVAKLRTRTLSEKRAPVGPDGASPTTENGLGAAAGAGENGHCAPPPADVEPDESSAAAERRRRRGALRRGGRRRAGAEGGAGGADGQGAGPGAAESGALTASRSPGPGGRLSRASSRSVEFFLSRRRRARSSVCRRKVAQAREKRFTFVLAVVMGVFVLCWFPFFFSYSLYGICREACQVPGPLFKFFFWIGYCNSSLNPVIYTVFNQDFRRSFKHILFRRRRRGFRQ
# [7] = inhibitors of Sendai virus-induced IRF3 signaling, primary screen, TLR/RLR signaling modifier project, cell-based, Sendai virus stimulus, luciferase, 10K MLSCN set (AID 602276;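 active = inhibition at or above 50% at 10 µM; inactive = inhibition below 50%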;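 note: firefly luciferase from ISG56 promoter only with Renilla not read in this screen; 0% = Sendai virus plus DMSO and 100% = medium plus DMSO without virus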); conditions: HEK293 RL24 IRF3 luciferase reporter, at 10 µM, stronger effect = higher value
# [8] = inhibitors of poly I:C-induced TLR3 signaling, primary screen, cell-based, poly I:C stimulus, luciferase, 10K MLSCN set (AID 602277;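 active = inhibition of the reporter signal at or above 50%; inactive = inhibition below 50%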); conditions: HEK293-TLR3 RL24 IRF3 luciferase reporter, at 10 µM, stronger effect = higher value
smiles,measurement,setting,value
CCN(c1cccc(C(F)(F)F)c1)S(=O)(=O)c1ccc2c(c1)CCN2C(=O)C1CC1,cell count,[1],495
same,inhibition,[1],2.7% (inactive)
same,inhibition of aggregation,[2],3.1% (inactive)
same,nuclei count,[2],97.3%
same,inhibition,[3],-51.5% (inactive)
same,nuclei count,[3],104%
same,fluorescence slope,[4],-0.405 (inactive)
same,NADPH fluorescence slope,[5],-4.7e-05 (inactive)
same,slope,[6],0.00287 (inactive)
same,inhibition,[7],-11.8% (inactive)
same,inhibition,[8],-25.9% (inactive)
COCCNS(=O)(=O)c1cc(F)ccc1OC,cell count,[1],782
same,inhibition,[1],-6.6% (inactive)
same,inhibition of aggregation,[2],-2.8% (inactive)
same,nuclei count,[2],113%
same,inhibition,[3],-62.4% (inactive)
same,nuclei count,[3],111%
same,fluorescence slope,[4],-0.481 (inactive)
same,NADPH fluorescence slope,[5],-3.4e-05 (inactive)
same,slope,[6],0.00632 (inactive)
same,inhibition,[7],-4.54% (inactive)
same,inhibition,[8],25.9% (inactive)
Cc1nc2ccccc2c2oc(C(=O)N3CCN(C(=O)c4ccco4)CC3)cc12,cell count,[1],784
same,inhibition,[1],11.3% (inactive)
same,inhibition of aggregation,[2],0% (inactive)
same,nuclei count,[2],65.6%
same,inhibition,[3],4.8% (inactive)
same,nuclei count,[3],98.3%
same,fluorescence slope,[4],-0.585 (inactive)
same,NADPH fluorescence slope,[5],-1.4e-05 (inactive)
same,slope,[6],0.00761 (inactive)
same,inhibition,[7],6.87% (inactive)
same,inhibition,[8],12.8% (inactive)
CCn1ncc(Cl)c1C(=O)Nc1ccncc1,cell count,[1],587
same,inhibition,[1],-6.1% (inactive)
same,inhibition of aggregation,[2],-21.9% (inactive)
same,nuclei count,[2],56.2%
same,inhibition,[3],-41% (inactive)
same,nuclei count,[3],101%
same,fluorescence slope,[4],-0.577 (inactive)
same,NADPH fluorescence slope,[5],-5.6e-05 (inactive)
same,slope,[6],0.00342 (inactive)
same,inhibition,[7],3.99% (inactive)
same,inhibition,[8],-1.03% (inactive)
O=C(Nc1ccc(OC(=O)c2ccco2)cc1)c1ccco1,cell count,[1],239
same,inhibition,[1],-2.2% (inactive)
same,inhibition of aggregation,[2],-7.4% (inactive)
same,nuclei count,[2],92%
same,inhibition,[3],10.8% (inactive)
same,nuclei count,[3],101%
same,fluorescence slope,[4],-0.442 (inactive)
same,NADPH fluorescence slope,[5],-1e-05 (inactive)
same,slope,[6],0.00563 (inactive)
same,inhibition,[7],4.1% (inactive)
same,inhibition,[8],-1.78% (inactive)
CC(C)n1c(NCc2c[nH]c3ccccc23)nc2ccccc21,cell count,[1],489
same,inhibition,[1],1% (inactive)
same,inhibition of aggregation,[2],20.3% (inactive)
same,nuclei count,[2],54.6%
same,inhibition,[3],-5.1% (inactive)
same,nuclei count,[3],86.6%
same,fluorescence slope,[4],-0.511 (inactive)
same,NADPH fluorescence slope,[5],-4.3e-05 (inactive)
same,slope,[6],0.00272 (inactive)
same,inhibition,[7],-4.81% (inactive)
same,inhibition,[8],-0.81% (inactive)
COc1ccccc1N1CCN(Cc2nc(N)nc(Nc3ccc(C)c(Cl)c3)n2)CC1,cell count,[1],467
same,inhibition,[1],-1.9% (inactive)
same,inhibition of aggregation,[2],17.2% (inactive)
same,nuclei count,[2],97.1%
same,inhibition,[3],-5.6% (inactive)
same,nuclei count,[3],100%
same,fluorescence slope,[4],-0.501 (inactive)
same,NADPH fluorescence slope,[5],1e-05 (inactive)
same,slope,[6],0.00625 (inactive)
same,inhibition,[7],11.5% (inactive)
same,inhibition,[8],29.6% (inactive)
CCOc1cccc(-n2nnnc2-c2ccc(OC)cc2)c1,cell count,[1],208
same,inhibition,[1],1.2% (inactive)
same,inhibition of aggregation,[2],-34.6% (inactive)
same,nuclei count,[2],3.6%
same,inhibition,[3],-13.7% (inactive)
same,nuclei count,[3],112%
same,fluorescence slope,[4],-0.591 (inactive)
same,NADPH fluorescence slope,[5],-1.5e-05 (inactive)
same,slope,[6],0.00569 (inactive)
same,inhibition,[7],43% (inactive)
same,inhibition,[8],61.2% (active)
CCCN1C2CCCC1CC(NC(=O)c1ccccc1F)C2 (stereo not drawn),cell count,[1],461
same,inhibition,[1],6% (inactive)
same,inhibition of aggregation,[2],-1.6% (inactive)
same,nuclei count,[2],115%
same,inhibition,[3],14.8% (inactive)
same,nuclei count,[3],101%
same,fluorescence slope,[4],-0.515 (inactive)
same,NADPH fluorescence slope,[5],-4.7e-05 (inactive)
same,slope,[6],0.00485 (inactive)
same,inhibition,[7],10.6% (inactive)
same,inhibition,[8],17.7% (inactive)
O=C(Cn1ccc2ccccc2c1=O)Nc1ccc2c(c1)OCO2,cell count,[1],231
same,inhibition,[1],-1.8% (inactive)
same,inhibition of aggregation,[2],1% (inactive)
same,nuclei count,[2],103%
same,inhibition,[3],0% (inactive)
same,nuclei count,[3],91.4%
same,fluorescence slope,[4],-0.602 (inactive)
same,NADPH fluorescence slope,[5],-4.5e-05 (inactive)
same,slope,[6],0.00747 (inactive)
same,inhibition,[7],0.207% (inactive)
same,inhibition,[8],-4.72% (inactive)
CC(C)CC(NC(=O)OC(C)(C)C)C(=O)NC(C(=O)N1CCCC1C(N)=O)C(C)C (stereo not drawn) (Boc-Leu-Val-Pro-NH2; configuration not given here),cell count,[1],662
same,inhibition,[1],8.7% (inactive)
same,inhibition of aggregation,[2],-4% (inactive)
same,nuclei count,[2],100%
same,inhibition,[3],62.5% (inactive)
same,nuclei count,[3],89.1%
same,fluorescence slope,[4],-0.485 (inactive)
same,NADPH fluorescence slope,[5],-2.7e-05 (inactive)
same,slope,[6],0.00542 (inactive)
same,inhibition,[7],4.38% (inactive)
same,inhibition,[8],20.6% (inactive)
CN(CC(=O)Nc1ccc2c(c1)OCCO2)S(=O)(=O)c1ccc(Br)s1,cell count,[1],315
same,inhibition,[1],-1.9% (inactive)
same,inhibition of aggregation,[2],-7.8% (inactive)
same,nuclei count,[2],100%
same,inhibition,[3],-21% (inactive)
same,nuclei count,[3],98.5%
same,fluorescence slope,[4],-0.403 (inactive)
same,NADPH fluorescence slope,[5],-4.9e-05 (inactive)
same,slope,[6],0.00399 (inactive)
same,inhibition,[7],-3.5% (inactive)
same,inhibition,[8],10.4% (inactive)
O=C(Nc1ccc2snnc2c1)N1CCSCC1,cell count,[1],407
same,inhibition,[1],-3% (inactive)
same,inhibition of aggregation,[2],1.8% (inactive)
same,nuclei count,[2],97.6%
same,inhibition,[3],12.4% (inactive)
same,nuclei count,[3],106%
same,fluorescence slope,[4],-0.371 (inactive)
same,NADPH fluorescence slope,[5],-1.5e-05 (inactive)
same,slope,[6],0.00608 (inactive)
same,inhibition,[7],-5.1% (inactive)
same,inhibition,[8],3.28% (inactive)

# — PubChem BioAssay
